Measured values reported in PubChem BioAssay (NCI).
About 79,000 compounds went through this panel and 15% of them were active in at least one assay; those are over-represented in the sample as a whole. A number with no mark means an inactive call. Active and inactive are the calls of the source. No stated cut-off is given here; in the data, active means growth inhibition above about 70%; inactive means the rest.

Experiments:
[1] = NCI Yeast Anticancer Drug Screen. Data for the rad50 strain (AID 155);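 further: 0% = growth of vehicle-only cultures of the same strain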; details: S. cerevisiae rad50 strain growth inhibition, hits give high values
Outline: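 Vehicle-treated cultures provide the reference for the growth inhibition reported for compound-exposed, repair-deficient yeast.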

[2] = NCI Yeast Anticancer Drug Screen. Data for the mec2-1 strain (AID 157); details: S. cerevisiae mec2-1 strain, hits give high values
Outline: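 mec2-1 yeast strain, carrying an alteration in DNA damage repair or cell cycle control, was exposed to compounds; growth inhibition was measured relative to vehicle-treated controls.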

[3] = NCI Yeast Anticancer Drug Screen. Data for the sgs1 mgt1 strain (AID 161);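 further: 0% = growth of cultures given vehicle only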; details: S. cerevisiae sgs1 mgt1 strain, hits give high values
Outline: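 This yeast growth screen uses a strain with defined DNA-repair lesions; compound-treated growth is compared with vehicle-treated growth.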

[4] = NCI Yeast Anticancer Drug Screen. Data for the cln2 rad14 strain (AID 165);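 further: 0% = growth equal to vehicle treated cultures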; details: S. cerevisiae cln2 rad14 strain, hits give high values
Outline: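 Yeast carrying cln2 and rad14 alterations (cell cycle control and DNA damage repair) were exposed to compounds. Growth inhibition was measured against vehicle-treated controls.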

[5] = NCI Yeast Anticancer Drug Screen. Data for the bub3 strain (AID 167); details: S. cerevisiae bub3 mutant strain, hits give high values
Outline: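 Mutant yeast screening strain plus compound; vehicle-treated cultures serve as the 0% inhibition reference.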

[6] = NCI Yeast Anticancer Drug Screen. Data for the mlh1 rad18 strain (AID 175); details: S. cerevisiae mlh1 rad18 strain growth inhibition, hits give high values
Outline: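 Growth inhibition of the yeast strain was measured after compound exposure and expressed relative to vehicle-treated controls. The strain carries defined defects in DNA damage repair.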

[7] = at 5.0 µM (retest, dose inferred, filed as 0.5)
[8] = at 50.0 µM (retest, dose inferred, filed as 5.0)

Structure (SMILES) | growth inhibition [1, 7] | growth inhibition [1, 8] | growth inhibition ([1]; at 50.0 µM) | growth inhibition [2, 7] | growth inhibition [2, 8] | growth inhibition ([2]; at 50.0 µM) | growth inhibition [3, 7] | growth inhibition [3, 8] | growth inhibition ([3]; at 50.0 µM) | growth inhibition [4, 7] | growth inhibition [4, 8] | growth inhibition ([4]; at 50.0 µM) | growth inhibition [5, 7] | growth inhibition [5, 8] | growth inhibition ([5]; at 50.0 µM) | growth inhibition [6, 7] | growth inhibition [6, 8] | growth inhibition ([6]; at 50.0 µM)
SCCc1ccccn1 | -3% | 20% | 0.4% | -2% | 20% | 42% | 1% | 13% | 3.65% | -6% | 10% | 15.1% | -1% | 14% | 32.1% | -1% | 19% | 73.1% (active)
COc1ccc(C(c2ccccc2C(=O)O)c2ccc(OC)c3ccccc23)c2ccccc12 | 47% | 94% (active) | 59.6% | 70% (active) | 96% (active) | 88.8% (active) | 97% (active) | 96% (active) | 87.8% (active) | 96% (active) | 95% (active) | 89% (active) | 94% (active) | 95% (active) | 89.8% (active) | 97% (active) | 96% (active) | 88.7% (active)
O=C1C(SCCO)=C(SCCO)C(=O)c2ccccc21 | 8% | 87% (active) | 87% (active) | 20% | 61% | 57.5% | 16% | 66% | 66.7% | -4% | 48% | 17.8% | 44% | 83% (active) | 89.3% (active) | 17% | 77% (active) | 93.7% (active)
CNC(C)C(=O)c1ccc2ccc3ccccc3c2c1 (configuration not stated) | -3% | 24% | 54.5% | -5% | 12% | 46.6% | -2% | 34% | 58.9% | 0% | 16% | 17.6% | -3% | 24% | 67.8% | -6% | 28% | 71.5% (active)
NNC(=O)N/N=C(/CC1(O)C(=O)Nc2ccc(Br)cc21)c1ccccc1 (configuration not stated) | -1% | 83% (active) | 88.3% (active) | 1% | 66% | 83.8% (active) | -2% | 86% (active) | 89.6% (active) | -5% | 48% | 10.2% | 8% | 91% (active) | 81.3% (active) | 0% | 71% (active) | 93.7% (active)
CC1=C(C(=O)OCCO[N+](=O)[O-])C(c2ccccc2[N+](=O)[O-])C(C(=O)OC(C)C)=C(C)N1 (configuration not stated) | 11% | 97% (active) | 83.5% (active) | 22% | 97% (active) | 87.7% (active) | -2% | 97% (active) | 90.3% (active) | 10% | 92% (active) | 86.9% (active) | -3% | 97% (active) | 89.6% (active) | 19% | 97% (active) | 85.5% (active)
Clc1cc2c(c3ncccc13)OCN(Cc1ccccc1)C2 | 16% | 76% (active) | 99.2% (active) | 1% | 33% | 99.5% (active) | 14% | 98% (active) | 99.5% (active) | 9% | 98% (active) | 99.2% (active) | -3% | 99% (active) | 99.4% (active) | 23% | 99% (active) | 99.3% (active)
O=c1c2[nH]c3cccc(Cl)c3c2cnn1-c1ccc(F)cc1 | 4% | 47% | 96.7% (active) | 2% | 74% (active) | 97.2% (active) | 9% | 35% | 96.6% (active) | 2% | 85% (active) | 94.5% (active) | 2% | 53% | 98% (active) | -2% | 79% (active) | 97% (active)
NC(=S)Nc1cccc(C(F)(F)F)c1 | -14% | 92% (active) | 99.2% (active) | -20% | 95% (active) | 99.2% (active) | -10% | 92% (active) | 99.2% (active) | -45% | 92% (active) | 98.9% (active) | -24% | 94% (active) | 98.9% (active) | -19% | 93% (active) | 98.9% (active)
Cc1ccc(OC/C=C/c2cccc(C#N)c2)cc1 | -3% | 2% | -0.45% | 3% | -2% | 11.2% | 0% | 18% | -2.05% | -6% | -11% | 44% | 0% | 12% | -0.9% | -5% | -1% | 43.5%
c1ccc(OCCN2CCN(CCOc3ccccc3)CC2)cc1 | 21% | 29% | 71.7% (active) | 31% | 45% | 32.2% | 41% | 55% | 67.1% | 45% | 47% | 76.4% (active) | 43% | 53% | 56.7% | 44% | 61% | 44.1%
COc1ccc(C2(O)c3ccccc3C(=O)C2c2ccccn2)cc1 (configuration not stated) | 99% (active) | 10% | 99% (active) | 98% (active) | -5% | 99% (active) | 98% (active) | -1% | 99.3% (active) | 97% (active) | -1% | 98.8% (active) | 99% (active) | 7% | 99.3% (active) | 99% (active) | 4% | 98.9% (active)
Cc1ccc(C2(c3ccc(F)cc3)OC(=O)c3ccccc32)c(O)c1 (configuration not stated) | 11% | 99% (active) | 86.2% (active) | 13% | 99% (active) | 88.7% (active) | -14% | 99% (active) | 97% (active) | 3% | 99% (active) | 93.8% (active) | 11% | 99% (active) | 98.8% (active) | 27% | 99% (active) | 96.3% (active)
COc1ccc(C2c3cc4c(cc3OC(O)C2C)OCO4)cc1 (configuration not stated) | -3% | 69% | 96.8% (active) | -6% | 49% | 93.5% (active) | -2% | 78% (active) | 98.3% (active) | -2% | 42% | 95.3% (active) | -2% | 67% | 97% (active) | -1% | 74% (active) | 97.5% (active)
CC1CCC2(NC1)OC1CC3[C@@H]4CC=C5C=CCC[C@]5(C)C4CC[C@]3(C)C1C2C (some centres not stated) | -16% | 97% (active) | 90.8% (active) | 4% | 99% (active) | 93.1% (active) | -4% | 98% (active) | 91.6% (active) | 6% | 97% (active) | 90.9% (active) | -33% | 98% (active) | 90.8% (active) | -10% | 97% (active) | 89.1% (active)
COc1ccc(Oc2cc3c[n+](C)ccc3cc2OC)cc1 | 4% | 90% (active) | 99% (active) | -3% | 57% | 99% (active) | -3% | 91% (active) | 99.4% (active) | 2% | 70% (active) | 98% (active) | 0% | 90% (active) | 98% (active) | 15% | 88% (active) | 98.8% (active)
O=C(CBr)Nc1ccc(Cc2ccc(NC(=O)CBr)cc2)cc1 | 11% | -4% | 97.3% (active) | 20% | 0% | 98.7% (active) | 35% | -4% | 98.2% (active) | 24% | -2% | 97.1% (active) | 17% | 0% | 98.1% (active) | 25% | 1% | 97.2% (active)
O=c1c(Cl)cc2nc3ccccc3sc-2c1Cl | 21% | 72% (active) | 84% (active) | 42% | 84% (active) | 6.5% | 33% | 79% (active) | 83.8% (active) | 1% | 54% | -0.05% | 38% | 85% (active) | 80.5% (active) | 55% | 87% (active) | 83% (active)
CC(NNC(=S)N1CCCC1)c1cccnn1 (configuration not stated) | 98% (active) | 99% (active) | 89% (active) | 91% (active) | 99% (active) | 92.3% (active) | 97% (active) | 99% (active) | 88.6% (active) | 96% (active) | 99% (active) | 90.5% (active) | 98% (active) | 99% (active) | 91.2% (active) | 97% (active) | 99% (active) | 85.3% (active)
